In the supplement of paper PMC8728848:
Only a selection was taken, and the strongest signals are over-represented in it overall.

Experiments:
Assay in all cases: glycan array binding signal (z-score within array); higher = stronger binding
Conditions in all cases: glycan notation: IUPAC condensed, linker removed
[1] = molecular target: Fuc(a1-2)Gal(b1-3)[Fuc(a1-4)]GlcNAc
Outline: (§1)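 The binding signal is a Z-score computed within each array. Data were drawn from 3228 arrays in the Consortium for Functional Glycomics database, restricted to those with a known protein sequence. Scores were averaged over arrays of the same protein sequence at different concentrations or buffers, and over linkers, and negative values can be taken as non-binding.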

[2] = molecular target: Fuc(a1-2)Gal(b1-4)Glc
Outline: as §1

[3] = molecular target: Fuc(a1-2)Gal6S(b1-4)GlcNAc
Outline: as §1

[4] = molecular target: Fuc(a1-2)[Gal(a1-3)]Gal(b1-4)GlcNAc
Outline: as §1

[5] = molecular target: Fuc(a1-2)[Gal(a1-3)]Gal(b1-4)GlcNAc(b1-2)Man(a1-3)[Fuc(a1-2)[Gal(a1-3)]Gal(b1-4)GlcNAc(b1-2)Man(a1-6)]Man(b1-4)GlcNAc(b1-4)GlcNAc
Outline: as §1

[6] = molecular target: Fuc(a1-2)[Gal(a1-3)]Gal(b1-4)GlcNAc(b1-3)GalNAc
Outline: as §1

[7] = molecular target: Fuc(a1-2)[Gal(a1-3)]Gal(b1-4)[Fuc(a1-3)]Glc
Outline: as §1

[8] = molecular target: Fuc(a1-2)[GalNAc(a1-4)]Gal(b1-4)GlcNAc
Outline: as §1

[9] = molecular target: Fuc(a1-3)[Gal(b1-4)]Glc6S
Outline: as §1

[10] = molecular target: Gal(a1-3)Fuc(a1-2)Gal(b1-4)GlcNAc(b1-3)[Gal(a1-3)Fuc(a1-2)Gal(b1-4)GlcNAc(b1-6)]GalNAc
Outline: as §1

[11] = molecular target: Gal(a1-3)Gal(b1-4)GlcNAc
Outline: as §1

[12] = molecular target: Gal(a1-4)Gal(b1-3)GlcNAc(b1-2)Man(a1-3)[Gal(a1-4)Gal(b1-3)GlcNAc(b1-2)Man(a1-6)]Man(b1-4)GlcNAc(b1-4)GlcNAc
Outline: as §1

[13] = molecular target: Gal(a1-4)GlcNAc
Outline: as §1

[14] = molecular target: Gal(b1-3)Gal(b1-4)GlcNAc(b1-2)Man(a1-3)[Gal(b1-3)Gal(b1-4)GlcNAc(b1-2)Man(a1-6)]Man(b1-4)GlcNAc(b1-4)GlcNAc
Outline: as §1

[15] = molecular target: Gal(b1-3)GlcNAc
Outline: as §1

[16] = molecular target: Gal(b1-3)GlcNAc(b1-2)Man(a1-3)[Gal(b1-3)GlcNAc(b1-2)Man(a1-6)]Man(b1-4)GlcNAc(b1-4)[Fuc(a1-6)]GlcNAc
Outline: as §1

[17] = molecular target: Gal(b1-3)GlcNAc(b1-3)Gal(b1-4)GlcNAc
Outline: as §1

[18] = molecular target: Gal(b1-3)[Fuc(a1-4)]GlcNAc(b1-2)Man(a1-3)[Gal(b1-3)[Fuc(a1-4)]GlcNAc(b1-2)Man(a1-6)]Man(b1-4)GlcNAc(b1-4)[Fuc(a1-6)]GlcNAc
Outline: as §1

[19] = molecular target: Gal(b1-4)GlcNAc(b1-3)Gal(b1-4)Glc
Outline: as §1

[20] = molecular target: Gal(b1-4)GlcNAc(b1-3)GalNAc
Outline: as §1

[21] = molecular target: GalNAc(a1-3)Fuc(a1-2)Gal(b1-4)GlcNAc(b1-3)[GalNAc(a1-3)Fuc(a1-2)Gal(b1-4)GlcNAc(b1-6)]GalNAc
Outline: as §1

[22] = molecular target: GalNAc(b1-4)Gal(b1-4)Glc
Outline: as §1

[23] = molecular target: GlcA(b1-3)Gal
Outline: as §1

[24] = molecular target: GlcNAc(b1-3)Gal(b1-4)Glc
Outline: as §1

[25] = molecular target: Kdn(a2-3)Gal(b1-4)Glc
Outline: as §1

[26] = molecular target: Kdn(a2-6)Gal(b1-4)GlcNAc
Outline: as §1

[27] = molecular target: Neu5Ac(a2-3)Gal(b1-4)GlcNAc(b1-3)Gal(b1-4)[Fuc(a1-3)]GlcNAc
Outline: as §1

[28] = molecular target: Neu5Ac(a2-3)[GalNAc(b1-4)]Gal(b1-4)GlcNAc(b1-3)GalNAc
Outline: as §1

[29] = molecular target: Neu5Ac(a2-6)GalNAc
Outline: as §1

[30] = molecular target: Neu5Ac9Ac(a2-3)Gal(b1-4)GlcNAc
Outline: as §1

[31] = molecular target: Neu5Gc(a2-3)Gal(b1-4)GlcNAc
Outline: as §1

[32] = molecular target: Neu5Gc(a2-6)Gal(b1-4)GlcNAc
Outline: as §1

B1: SCA (Schizophyllum commune) (protein)
chain: MGIDQGVYLITNAGSGTAATLKDGYVKGWERIKGKEQLNQLWFVKSVKTSASDPGYAAFNLATNKVLDLEKGLADRGTPILGWDYHEGDNQHWVIKKQADGKYYKIQSVKTQTFVDLNNGGKDNGTKIQGWVGSWDETNSHQRWVFNQFSATGSRIKSILDTHPKIHGKVIVEWPDRIYFTPDQYIFEAIWAKTGLADIKPRDPLFQSEAYEKVFKGWVVSRAQEIIKVDGFDILVGSLSLVEKSTQKIKVLDVSVRTSDDKSPDLSQIVFFDPESGRTLVDIPEGYEVNSVII
- glycan array binding signal (z-score) [1]: -0.163
- glycan array binding signal (z-score) [2]: -0.153
- glycan array binding signal (z-score) [3]: -0.161
- glycan array binding signal (z-score) [4]: 5.61
- glycan array binding signal (z-score) [5]: 7.08
- glycan array binding signal (z-score) [6]: 2.52
- glycan array binding signal (z-score) [7]: -0.163
- glycan array binding signal (z-score) [8]: 0.703
- glycan array binding signal (z-score) [9]: -0.16
- glycan array binding signal (z-score) [10]: 6.72
- glycan array binding signal (z-score) [11]: 8.25
- glycan array binding signal (z-score) [12]: 3.68
- glycan array binding signal (z-score) [13]: -0.135
- glycan array binding signal (z-score) [14]: 11.4
- glycan array binding signal (z-score) [15]: -0.162
- glycan array binding signal (z-score) [16]: -0.159
- glycan array binding signal (z-score) [17]: -0.158
- glycan array binding signal (z-score) [18]: -0.054
- glycan array binding signal (z-score) [19]: -0.16
- glycan array binding signal (z-score) [20]: -0.159
- glycan array binding signal (z-score) [21]: 0.835
- glycan array binding signal (z-score) [22]: -0.162
- glycan array binding signal (z-score) [23]: 8.44
- glycan array binding signal (z-score) [24]: -0.158
- glycan array binding signal (z-score) [25]: -0.152
- glycan array binding signal (z-score) [26]: -0.162
- glycan array binding signal (z-score) [27]: -0.164
- glycan array binding signal (z-score) [28]: -0.161
- glycan array binding signal (z-score) [29]: -0.162
- glycan array binding signal (z-score) [30]: -0.16
- glycan array binding signal (z-score) [31]: -0.161
- glycan array binding signal (z-score) [32]: -0.162
